Measurements published in the supplement of paper PMC6288085.
Structures can show the parent of a compound that is named as a salt. ± gives the uncertainty stated by the source.

Test system: Caenorhabditis elegans N2
Test: food intake (mean delta OD600 / animal over 72 h) with 50 uM loxapine co-treatment (OD600 units per animal); higher = more food eaten (less suppression of loxapine-induced hyperphagia)
Details: first compound 33 µM, loxapine concentration 50 µM
Procedure: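 C. elegans N2 adults (FUDR-sterilised, day 1) in 96-well plates fed gamma-irradiated bacteria. Each library drug (MedChemExpress FDA-approved library) at 33 uM was combined with loxapine at 50 uM. Food intake was measured as bacterial clearance: the change in OD600 from day 1 to 72 h, normalised per animal (mean over 14-21 wells of about 10-12 worms). Drugs flagged for bacterial lysis or sickness were excluded by the authors.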

| SMILES | food intake |
| --- | --- |
| CN(C)[C@@H]1C(O)=C(C(N)=O)C(=O)[C@@]2(O)C(O)=C3C(=O)c4c(O)ccc(Cl)c4[C@@H](O)[C@H]3C[C@@H]12 [demeclocycline (hydrochloride)] + CN1CCN(C2=Nc3ccccc3Oc3ccc(Cl)cc32)CC1 [loxapine] | 0.0207 ± 0.0035 |
| Cc1cc(C2CCCCC2)n(O)c(=O)c1 [ciclopirox] + CN1CCN(C2=Nc3ccccc3Oc3ccc(Cl)cc32)CC1 [loxapine] | 0.0218 ± 0.0041 |
| FC(F)(F)C(Cl)Br (stereo unspecified) [halothane] + CN1CCN(C2=Nc3ccccc3Oc3ccc(Cl)cc32)CC1 [loxapine] | 0.0227 ± 0.0031 |
| COc1ccc(C(=O)NCc2ccc(OCCN(C)C)cc2)cc1OC [itopride (hydrochloride)] + CN1CCN(C2=Nc3ccccc3Oc3ccc(Cl)cc32)CC1 [loxapine] | 0.0294 ± 0.033 |
| CCN(CC)CCOC(=O)c1ccc(N)cc1 [procaine (hydrochloride)] + CN1CCN(C2=Nc3ccccc3Oc3ccc(Cl)cc32)CC1 [loxapine] | 0.0224 ± 0.0034 |
| CO/N=C1\CN(c2nc3c(cc2F)c(=O)c(C(=O)O)cn3C2CC2)CC1CN (stereo unspecified) [gemifloxacin (mesylate)] + CN1CCN(C2=Nc3ccccc3Oc3ccc(Cl)cc32)CC1 [loxapine] | 0.023 ± 0.0032 |
| Cc1nc(C)c(Cl)c(O)c1Cl [clopidol] + CN1CCN(C2=Nc3ccccc3Oc3ccc(Cl)cc32)CC1 [loxapine] | 0.0241 ± 0.0032 |
| Cc1cc(C)c2c(c1)[C@@H](N(Cc1cc(C(F)(F)F)cc(C(F)(F)F)c1)c1nnn(C)n1)CCCN2C[C@H]1CC[C@H](C(=O)O)CC1 [Evacetrapib] + CN1CCN(C2=Nc3ccccc3Oc3ccc(Cl)cc32)CC1 [loxapine] | 0.0229 ± 0.0033 |
| c1ccc(C2CN3CCSC3=N2)cc1 (stereo unspecified) [tetramisole (hydrochloride)] + CN1CCN(C2=Nc3ccccc3Oc3ccc(Cl)cc32)CC1 [loxapine] | 0.0209 ± 0.0029 |
| O=C(Nc1c(Cl)cncc1Cl)c1ccc(OC(F)F)c(OCC2CC2)c1 [roflumilast] + CN1CCN(C2=Nc3ccccc3Oc3ccc(Cl)cc32)CC1 [loxapine] | 0.0214 ± 0.0055 |
| N=C(N)NC(=N)NCCc1ccccc1 [Phenformin (hydrochloride)] + CN1CCN(C2=Nc3ccccc3Oc3ccc(Cl)cc32)CC1 [loxapine] | 0.0236 ± 0.0019 |
| CCOC(=O)c1c(CSc2ccccc2)n(C)c2cc(Br)c(O)c(CN(C)C)c12 [arbidol (hydrochloride)] + CN1CCN(C2=Nc3ccccc3Oc3ccc(Cl)cc32)CC1 [loxapine] | 0.0227 ± 0.0057 |
| Cc1nc(C(=O)NCC(=O)O)c(O)c2ccc(Oc3ccccc3)cc12 + CN1CCN(C2=Nc3ccccc3Oc3ccc(Cl)cc32)CC1 [loxapine] | 0.0228 ± 0.0037 |
| CCOC(N)=O [urethane] + CN1CCN(C2=Nc3ccccc3Oc3ccc(Cl)cc32)CC1 [loxapine] | 0.0215 ± 0.0029 |
| O=c1[nH]c(=O)n([C@H]2C[C@H](O)[C@@H](CO)O2)cc1C(F)(F)F [trifluorothymidine] + CN1CCN(C2=Nc3ccccc3Oc3ccc(Cl)cc32)CC1 [loxapine] | 0.0216 ± 0.0028 |
| NNC(=O)c1ccncc1 [isoniazid] + CN1CCN(C2=Nc3ccccc3Oc3ccc(Cl)cc32)CC1 [loxapine] | 0.0217 ± 0.0032 |
| CN(C)[C@@H]1C(O)=C(C(N)=O)C(=O)[C@@]2(O)C(O)=C3C(=O)c4c(O)cccc4[C@@](C)(O)[C@H]3C[C@@H]12 [Tetracycline (hydrochloride)] + CN1CCN(C2=Nc3ccccc3Oc3ccc(Cl)cc32)CC1 [loxapine] | 0.0228 ± 0.0038 |
| CC(=O)NC(Cc1ccccc1)C(=O)O (racemic) [N-acetyl DL-phenylalanine] + CN1CCN(C2=Nc3ccccc3Oc3ccc(Cl)cc32)CC1 [loxapine] | 0.0223 ± 0.0049 |
| CCOc1ccc(NC(C)=O)cc1 [phenacetin] + CN1CCN(C2=Nc3ccccc3Oc3ccc(Cl)cc32)CC1 [loxapine] | 0.0226 ± 0.0036 |
| CN1C(=O)C[C@@H](C(=O)N[C@@H](Cc2c[nH]cn2)C(=O)N2CCC[C@H]2C(N)=O)NC1=O [taltirelin] + CN1CCN(C2=Nc3ccccc3Oc3ccc(Cl)cc32)CC1 [loxapine] | 0.022 ± 0.0034 |
| CC(=O)OCC(CCn1cnc2cnc(N)nc21)COC(C)=O [famciclovir] + CN1CCN(C2=Nc3ccccc3Oc3ccc(Cl)cc32)CC1 [loxapine] | 0.0236 ± 0.0029 |
